What all share (conditions): concentration: 1 μM, replicates: in singlicate; n = 1
Assay [1] has as its system PLK2.
Assay [2] deals with PLK3.
The subject of assay [3] is PLK4.
The subject of assay [4] is PRKCD.
The test system of assay [5] is PRKCE.
For assay [6], the system named is PRKCH.
The subject of assay [7] is PRKCI.
The test system of assay [8] is PRKCQ.
The subject of assay [9] is PRKD1.
Assay [10] concerns PRKD2.
Assay [11] relates to PRKD3.
For assay [12], the system named is PRKG1.
The subject of assay [13] is PRKG2.
The test system of assay [14] is T1, PRKR.
T1 construct: gene EIF2AK2

For assay [15], the system named is PRKX.
Assay [16] deals with PRP4.
In assay [17] the test system is T2, PYK2.
T2 construct: gene PTK2B

Assay [18] relates to QSK.
Assay [19] has as its system RAF1.
The test system of assay [20] is RET.
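Also: KINOMEscan kinase panel screen.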

As for `Nc1ncc(-c2ccc3nccc(-c4ccncc4)c3c2)cc1S(=O)(=O)N1CCOCC1` [GSK1627798], the “%Inh” value in [1] came to 0%; in assay [2] it was 0%; in assay [3] it was 0%; in assay [4], 0%; in assay [5], 9%; in assay [6], 18%. Moreover, the “%Inh” value in assay [7] was found to be 9%; in assay [8], 0%; in [9], 0%; in assay [10] it was 3%; in assay [11] it was 0%; in [12] it was 0%. Moreover, the “%Inh” value turned out to be 0% in [13]; 14% in assay [14]; 11% in assay [15]; 3% in assay [16]; 21% in [17]; 0% in [18]. Also, the “%Inh” value in assay [19] and in assay [20] was 0% each time.

Turning to `Nc1ncnc2c1nc(-c1ccccc1)n2-c1ccccc1` [SKF-97293], the “%Inh” value was determined as 38% in [1]; 16% in [2]; 26% in assay [3]; 14% in [4]; 35% in [5]; 9% in [6]. In addition, the “%Inh” value in [7] came to 13%; in [8], 0%; in assay [9], 5%; in assay [10] it was 0%; in assay [11], 22%; in assay [12], 7%. For the same compound, the “%Inh” value came to 0% in assay [13]; 27% in assay [14]; 3% in [15]; 15% in assay [16]; 8% in assay [17]; 26% in assay [18]. The “%Inh” value in [19] is given as 0%; in [20] it was 17%.

Regarding `Nc1ncc(-c2cccnc2)c2scc(-c3ccc4c(c3)CCN4C(=O)Cc3ccccc3)c12` [GSK683281], the “%Inh” value came out at 0% in assay [1]; 0% in assay [2]; 15% in [3]; 25% in [4]; 0% in assay [5]; 33% in assay [6]. Besides, the “%Inh” value in assay [7] was determined as 33%; in [8], 14%; in assay [9], 23%; in [10], 73%; in [11], 18%; in [12], 12%. In addition, the “%Inh” value in [13] is listed as 25%; in assay [14] it was 5%; in assay [15], 23%; in [16] it was 0%; in assay [17] it was 35%; in assay [18], 18%. For the same compound, the “%Inh” value in assay [19] stood at 11%; in assay [20], 21%.

Turning to `CSc1cccc2c(-c3ccncn3)c(-c3ccc(F)cc3)nn12` [GW514786], the “%Inh” value in assay [1] amounted to 40%; in assay [2], 0%; in [3] it was 2%; in assay [4], 0%; in assay [5], 11%; in [6], 6%. Further, the “%Inh” value amounted to 5% in assay [7]; 19% in [8]; 0% in [9]; 2% in assay [10]; 100% in assay [11]; 17% in assay [12]. Also, the “%Inh” value in assay [13] turned out to be 0%; in assay [14], 0%; in [15] it was 16%; in assay [16], 19%; in assay [17] it was 0%; in assay [18] it was 14%. The results for the “%Inh” value in assay [19] and in assay [20] were 4% and 29%, respectively.

For the compound `Cc1cccc(Nc2nc(N[C@H]3CCNC3)ncc2C(N)=O)c1.Cl` [GSK2197149], the “%Inh” value in assay [1] stood at 1%; in assay [2] it was 0%; in assay [3] it was 0%; in assay [4], 58%; in assay [5], 86%; in assay [6], 41%. For the same compound, the “%Inh” value in assay [7] is on record as 0%; in assay [8] it was 41%; in assay [9], 49%; in assay [10], 55%; in assay [11], 75%; in assay [12], 0%. Moreover, the “%Inh” value was 0% in [13]; 22% in [14]; 38% in assay [15]; 23% in assay [16]; 49% in assay [17]; 14% in assay [18]. Further, the “%Inh” value was found to be 0% in [19] and 30% in assay [20].

As for `COc1ccc(-c2coc3ccc(-c4nnc(SCc5ccc(OC)c(C(F)(F)F)c5)o4)cc23)cc1`, the “%Inh” value in assay [1] is given as 15%; in assay [2], 14%; in assay [3] it was 8%; in assay [4] it was 9%; in assay [5] it was 0%; in assay [6], 0%. For the same compound, the “%Inh” value worked out at 0% in assay [7]; 0% in assay [8]; 0% in [9]; 0% in assay [10]; 0% in assay [11]; 6% in assay [12]. Also, the “%Inh” value was determined as 14% in assay [13]; 0% in [14]; 0% in assay [15]; 15% in assay [16]; 0% in assay [17]; 0% in assay [18]. Also, the “%Inh” value in [19] is listed as 12%; in [20], 0%.

With `COc1ccc(CNC(=O)NC2CCN(c3ccnc(Nc4ccc(F)cc4)n3)CC2)cc1` [GSK1379788], the “%Inh” value in assay [1], in [2], in assay [3], in assay [4], in [5] and in assay [6] was 0% throughout. In addition, the “%Inh” value in assay [7] was 0%; in assay [8] it was 0%; in assay [9], 5%; in assay [10], 6%; in assay [11] it was 0%; in assay [12], 0%. For the same compound, the “%Inh” value in assay [13] turned out to be 0%; in assay [14] it was 0%; in assay [15], 5%; in assay [16], 46%; in assay [17], 0%; in assay [18], 0%. Also, the figures for the “%Inh” value in [19] and in [20] were 7% and 0%, respectively.

Regarding `COC(=O)Nc1nc2ccc(Oc3ccc(NC(=O)Nc4cc(C(F)(F)F)ccc4F)cc3)cc2n1C.Cl` [GW692089], the “%Inh” value was found to be 0% in assay [1]; 30% in assay [2]; 0% in assay [3]; 0% in assay [4]; 20% in [5]; 0% in assay [6]. Moreover, the “%Inh” value is on record as 4% in assay [7]; 0% in assay [8]; 0% in assay [9]; 10% in assay [10]; 5% in assay [11]; 14% in assay [12]. The “%Inh” value in assay [13] stood at 5%; in assay [14], 0%; in assay [15] it was 0%; in assay [16], 58%; in assay [17], 0%; in assay [18] it was 0%. In addition, the “%Inh” value came to 85% in [19] and 99.5% in assay [20].

In the case of `COc1cc(Nc2nccc(N3CCC(NC(=O)c4cc5ccccc5s4)C3)n2)cc(OC)c1OC` (centres unmarked) [GSK1379760], the “%Inh” value in [1] was 0%; in assay [2], 14%; in assay [3], 0%; in assay [4] it was 7%; in [5], 14%; in assay [6], 5%. Moreover, the “%Inh” value in [7] came out at 7%; in assay [8] it was 3%; in assay [9], 0%; in [10] it was 23%; in assay [11] it was 0%; in [12] it was 9%. In addition, the “%Inh” value in assay [13] stood at 7%; in assay [14], 8%; in assay [15] it was 24%; in assay [16] it was 48%; in assay [17], 0%; in assay [18] it was 100%. Also, the “%Inh” value is on record as 15% in [19] and 21% in assay [20].

For the compound `CCc1ccc(-c2ccc3c(c2)-c2c(cnn2C)S(=O)(=O)N3C)cc1`, the “%Inh” value in [1] was 4%; in assay [2], 2%; in [3], 14%; in assay [4], 0%; in assay [5], 17%; in [6], 0%. In addition, the “%Inh” value amounted to 2% in [7]; 23% in [8]; 0% in assay [9]; 14% in assay [10]; 0% in assay [11]; 0% in [12]. Besides, the “%Inh” value is reported as 0% in assay [13]; 6% in [14]; 16% in assay [15]; 10% in assay [16]; 0% in [17]; 0% in assay [18]. The figures for the “%Inh” value in assay [19] and in [20] were 19% and 5%, respectively.

The record behind these values is paper PMC5540273 (PLoS ONE, 2017).
